About 7,900 targets were measured; listed, in parts, are those with a hit and a random draw of the rest. About 0.6% of all pairs of compound and target were hits. Values without a mark were called inactive.

The results in this text go back to the supplement of paper PMC10849652.

Chain of UniProt Q16629 (Q16629 whole entry, looked up): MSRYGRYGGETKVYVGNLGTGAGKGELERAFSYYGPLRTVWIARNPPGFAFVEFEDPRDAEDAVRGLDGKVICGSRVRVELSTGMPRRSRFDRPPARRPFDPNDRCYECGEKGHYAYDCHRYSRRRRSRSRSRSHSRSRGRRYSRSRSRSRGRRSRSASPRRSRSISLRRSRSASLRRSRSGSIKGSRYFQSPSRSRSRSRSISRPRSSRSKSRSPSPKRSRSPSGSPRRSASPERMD
Chain of UniProt P05455 (P05455 whole entry, looked up): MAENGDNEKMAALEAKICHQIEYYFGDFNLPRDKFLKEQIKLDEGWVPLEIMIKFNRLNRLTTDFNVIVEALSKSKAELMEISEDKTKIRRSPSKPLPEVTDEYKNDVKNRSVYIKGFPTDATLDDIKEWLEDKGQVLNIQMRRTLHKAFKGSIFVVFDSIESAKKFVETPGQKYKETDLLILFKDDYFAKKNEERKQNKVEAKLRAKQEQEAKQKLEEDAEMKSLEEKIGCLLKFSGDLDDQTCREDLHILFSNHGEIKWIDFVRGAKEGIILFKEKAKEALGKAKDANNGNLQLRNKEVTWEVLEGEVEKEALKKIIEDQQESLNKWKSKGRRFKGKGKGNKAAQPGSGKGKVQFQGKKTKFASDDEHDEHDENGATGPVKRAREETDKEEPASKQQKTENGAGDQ
Chain of UniProt O00506 (O00506 whole entry, looked up): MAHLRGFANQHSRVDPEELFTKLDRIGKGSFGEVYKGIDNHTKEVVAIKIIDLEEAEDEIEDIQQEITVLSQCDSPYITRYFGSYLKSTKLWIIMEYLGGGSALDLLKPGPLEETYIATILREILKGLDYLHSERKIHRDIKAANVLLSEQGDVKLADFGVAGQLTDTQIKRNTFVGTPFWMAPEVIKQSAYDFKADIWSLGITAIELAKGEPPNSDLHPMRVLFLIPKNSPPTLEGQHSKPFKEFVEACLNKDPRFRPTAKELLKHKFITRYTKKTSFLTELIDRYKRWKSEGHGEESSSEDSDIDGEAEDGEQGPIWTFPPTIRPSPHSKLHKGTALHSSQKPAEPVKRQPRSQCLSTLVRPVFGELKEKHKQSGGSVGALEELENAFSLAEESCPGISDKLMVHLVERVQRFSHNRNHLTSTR
Chain of UniProt Q9UHB9 (Q9UHB9 whole entry, looked up): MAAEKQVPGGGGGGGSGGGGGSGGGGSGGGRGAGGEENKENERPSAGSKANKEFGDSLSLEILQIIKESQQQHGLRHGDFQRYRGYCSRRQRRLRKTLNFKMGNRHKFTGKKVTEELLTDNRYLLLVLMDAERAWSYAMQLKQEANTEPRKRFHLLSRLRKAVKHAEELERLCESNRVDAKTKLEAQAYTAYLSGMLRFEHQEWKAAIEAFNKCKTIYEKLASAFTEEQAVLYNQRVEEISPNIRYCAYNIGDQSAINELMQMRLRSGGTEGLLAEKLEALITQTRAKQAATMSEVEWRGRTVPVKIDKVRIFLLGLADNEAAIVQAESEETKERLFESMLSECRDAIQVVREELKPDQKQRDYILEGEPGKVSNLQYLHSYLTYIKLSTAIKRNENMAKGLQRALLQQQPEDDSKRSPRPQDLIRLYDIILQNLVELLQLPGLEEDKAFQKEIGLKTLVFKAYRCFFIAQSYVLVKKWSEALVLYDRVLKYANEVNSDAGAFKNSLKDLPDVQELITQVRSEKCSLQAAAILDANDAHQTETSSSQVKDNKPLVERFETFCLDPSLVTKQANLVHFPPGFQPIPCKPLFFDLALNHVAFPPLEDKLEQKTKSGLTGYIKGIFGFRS
Chain of UniProt Q13573 (Q13573 whole entry, looked up): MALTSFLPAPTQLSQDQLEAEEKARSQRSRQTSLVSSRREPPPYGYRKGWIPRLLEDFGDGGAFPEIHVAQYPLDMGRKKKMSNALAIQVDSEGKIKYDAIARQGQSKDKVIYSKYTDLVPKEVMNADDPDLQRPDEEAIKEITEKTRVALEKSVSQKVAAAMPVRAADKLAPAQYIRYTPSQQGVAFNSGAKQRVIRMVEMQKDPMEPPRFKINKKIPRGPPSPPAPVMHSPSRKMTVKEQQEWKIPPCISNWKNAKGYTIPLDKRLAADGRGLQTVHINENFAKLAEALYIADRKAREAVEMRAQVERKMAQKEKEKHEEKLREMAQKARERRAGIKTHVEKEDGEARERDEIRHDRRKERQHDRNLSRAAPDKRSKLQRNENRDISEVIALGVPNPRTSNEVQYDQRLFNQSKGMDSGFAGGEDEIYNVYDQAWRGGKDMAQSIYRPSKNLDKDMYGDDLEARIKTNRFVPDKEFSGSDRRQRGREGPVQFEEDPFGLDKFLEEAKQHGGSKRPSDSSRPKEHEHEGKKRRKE
Chain of UniProt Q9NZD8 (Q9NZD8 whole entry, looked up): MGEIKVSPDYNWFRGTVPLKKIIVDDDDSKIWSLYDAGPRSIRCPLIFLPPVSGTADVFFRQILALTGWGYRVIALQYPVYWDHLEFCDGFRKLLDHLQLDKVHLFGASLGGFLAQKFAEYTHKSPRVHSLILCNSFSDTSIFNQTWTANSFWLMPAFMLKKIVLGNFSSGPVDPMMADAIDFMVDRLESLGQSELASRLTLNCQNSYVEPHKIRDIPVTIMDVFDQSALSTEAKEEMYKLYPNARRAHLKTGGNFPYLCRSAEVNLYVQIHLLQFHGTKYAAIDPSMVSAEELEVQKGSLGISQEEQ
Chain of UniProt O95926 (O95926 whole entry, looked up): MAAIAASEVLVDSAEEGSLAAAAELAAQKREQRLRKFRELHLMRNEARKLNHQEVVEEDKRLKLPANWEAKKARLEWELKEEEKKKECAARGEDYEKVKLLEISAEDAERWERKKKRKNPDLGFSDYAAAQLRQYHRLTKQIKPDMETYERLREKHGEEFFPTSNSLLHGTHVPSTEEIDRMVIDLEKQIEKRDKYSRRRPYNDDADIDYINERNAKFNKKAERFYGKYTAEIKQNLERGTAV
Chain of UniProt P08047 (P08047 whole entry, looked up): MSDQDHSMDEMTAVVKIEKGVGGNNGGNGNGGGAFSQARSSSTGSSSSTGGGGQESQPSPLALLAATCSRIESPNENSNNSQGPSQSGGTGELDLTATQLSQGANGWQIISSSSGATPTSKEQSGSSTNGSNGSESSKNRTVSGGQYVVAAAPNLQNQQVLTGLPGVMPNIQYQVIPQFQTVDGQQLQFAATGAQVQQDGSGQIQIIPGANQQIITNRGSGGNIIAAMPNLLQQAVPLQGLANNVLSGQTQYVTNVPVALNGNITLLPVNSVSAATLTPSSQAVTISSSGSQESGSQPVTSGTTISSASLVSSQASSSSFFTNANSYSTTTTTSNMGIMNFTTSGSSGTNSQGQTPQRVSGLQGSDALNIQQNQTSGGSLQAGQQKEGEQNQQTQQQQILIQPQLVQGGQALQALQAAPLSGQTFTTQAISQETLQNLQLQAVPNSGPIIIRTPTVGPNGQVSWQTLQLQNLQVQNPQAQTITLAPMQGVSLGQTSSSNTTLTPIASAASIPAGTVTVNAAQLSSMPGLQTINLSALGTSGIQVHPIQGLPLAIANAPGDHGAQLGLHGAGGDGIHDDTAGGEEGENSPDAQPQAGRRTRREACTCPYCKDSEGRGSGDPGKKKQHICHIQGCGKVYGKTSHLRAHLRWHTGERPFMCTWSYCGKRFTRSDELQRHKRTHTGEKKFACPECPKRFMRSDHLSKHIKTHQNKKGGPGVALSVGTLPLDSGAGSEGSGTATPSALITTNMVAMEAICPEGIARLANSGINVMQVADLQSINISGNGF
Chain of UniProt Q92797 (Q92797 whole entry, looked up): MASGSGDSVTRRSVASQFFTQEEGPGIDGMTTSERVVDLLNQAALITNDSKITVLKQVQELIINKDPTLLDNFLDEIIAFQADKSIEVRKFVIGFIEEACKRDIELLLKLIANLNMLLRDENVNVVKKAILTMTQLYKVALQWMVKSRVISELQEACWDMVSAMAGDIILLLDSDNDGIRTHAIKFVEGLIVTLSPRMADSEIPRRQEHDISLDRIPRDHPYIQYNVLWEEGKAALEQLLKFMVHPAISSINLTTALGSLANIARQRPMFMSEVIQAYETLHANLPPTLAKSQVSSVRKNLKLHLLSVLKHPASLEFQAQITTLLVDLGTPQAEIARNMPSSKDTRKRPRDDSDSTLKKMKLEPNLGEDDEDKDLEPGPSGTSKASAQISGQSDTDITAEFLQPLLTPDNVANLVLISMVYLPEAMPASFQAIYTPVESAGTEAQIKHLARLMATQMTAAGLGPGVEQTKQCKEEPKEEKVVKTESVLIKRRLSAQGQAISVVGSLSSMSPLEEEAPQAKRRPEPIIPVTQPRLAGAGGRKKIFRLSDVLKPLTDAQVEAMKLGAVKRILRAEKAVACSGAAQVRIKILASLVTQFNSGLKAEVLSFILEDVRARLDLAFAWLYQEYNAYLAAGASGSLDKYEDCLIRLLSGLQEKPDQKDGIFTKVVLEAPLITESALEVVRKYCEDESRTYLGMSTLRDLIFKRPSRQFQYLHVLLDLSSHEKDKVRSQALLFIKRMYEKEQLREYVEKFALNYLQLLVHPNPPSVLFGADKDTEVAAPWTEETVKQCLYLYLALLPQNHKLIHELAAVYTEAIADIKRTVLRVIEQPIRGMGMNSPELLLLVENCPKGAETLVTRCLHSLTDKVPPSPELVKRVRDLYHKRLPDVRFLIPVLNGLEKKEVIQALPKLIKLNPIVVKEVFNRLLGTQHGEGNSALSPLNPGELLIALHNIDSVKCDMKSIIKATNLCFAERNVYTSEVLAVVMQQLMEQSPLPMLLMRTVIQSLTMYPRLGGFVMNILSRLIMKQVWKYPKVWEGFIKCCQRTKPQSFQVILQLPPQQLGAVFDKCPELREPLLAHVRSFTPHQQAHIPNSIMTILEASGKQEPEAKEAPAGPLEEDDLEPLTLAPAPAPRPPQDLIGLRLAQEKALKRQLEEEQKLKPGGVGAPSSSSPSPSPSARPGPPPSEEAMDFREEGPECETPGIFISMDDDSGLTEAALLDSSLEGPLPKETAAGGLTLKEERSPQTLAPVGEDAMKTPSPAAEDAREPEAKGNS
Chain of UniProt P62072 (P62072 whole entry, looked up): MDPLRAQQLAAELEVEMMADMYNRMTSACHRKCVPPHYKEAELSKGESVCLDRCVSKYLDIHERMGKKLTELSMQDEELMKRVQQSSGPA

Compound in the first assay: CS(=O)(=O)c1ccc(-c2cnc(N)c(C(=O)Nc3ccccc3)n2)cc1
Kind of assay: log2 fold change, soluble protein after heating vs DMSO (PISA); higher = thermal stabilisation; K562 cells, 10 uM, 30 min; active = over 0.2 and 3.5 SD of the protein, either way, in both replicates (recomputed). Put shortly:
(§1)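 For each measurement, 10 μM compound was applied for 30 min to K562 cells at 2×10^6 cells/mL. Aliquots were heated for 3 min across 48°C-58°C, pooled, and extracted in PBS with 0.5% NP-40 at 4°C; the supernatant after 21,000xg for 90 min was soluble protein. This was quantified by TMTpro 16plex LC-MS/MS with channel sums equalised, and thermal stability was reported relative to control samples from duplicates, on a log2 fold-change scale.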
Turning to SYF2 (UniProt O95926), the log2 fold change was -0.147.

For the target STK25 (UniProt O00506), the log2 fold change is 0.04. Consider SYMPK (UniProt Q92797), for which the log2 fold change is -0.031.

For the target SP1 (UniProt P08047), the log2 fold change was 0.031. The same measure, in the same setting: the figure for SSB (UniProt P05455) is -0.159. Consider STARD3NL (UniProt O95772), for which the log2 fold change is -0.011.

SPG21 (UniProt Q9NZD8): the log2 fold change was 0.077. The same measure, in the same setting: the figure for SRP68 (UniProt Q9UHB9) is 0.004. Take TJP2 isoform 7 (UniProt Q9UDY2): the log2 fold change is 0.006. Take SPPL2B (UniProt Q8TCT7): the log2 fold change was 0.049. Still for that read-out and setting: to SRSF7 (UniProt Q16629) belongs -0.096; to SNW1 (UniProt Q13573), -0.035.

For TBC1D23 (UniProt Q9NUY8), the log2 fold change is -0.026. Take SLC30A7 (UniProt Q8NEW0): the log2 fold change was -0.01.

Compound in another assay: C[C@@H](Oc1cc(-c2cnn(C3CCNCC3)c2)cnc1N)c1c(Cl)ccc(F)c1Cl [crizotinib]
The assay is described as above. The essentials: as §1
With STAT5B (UniProt P51692), the log2 fold change was -0.353. As for STAT3 (UniProt P40763), the log2 fold change was -0.126. The same measure, in the same setting: to STAM2 (UniProt O75886) belongs -0.008; to TIAL1 isoform 2 (UniProt Q01085), -0.039; to SLC38A9 (UniProt Q8NBW4), -0.201. In the case of STAT5A (UniProt P42229), the log2 fold change was -0.002.

Take SNX5 (UniProt Q9Y5X3): the log2 fold change was -0.32 (active). For the target SMARCE1 (UniProt Q969G3), the log2 fold change was 0.011. The same measure, in the same setting: to SRSF3 (UniProt P84103) belongs 0.061. Turning to SMC5 (UniProt Q8IY18), the log2 fold change was 0.161. Take SNX1 (UniProt Q13596): the log2 fold change was -0.247. Regarding TARBP1 (UniProt Q13395), the log2 fold change is 0.016. Turning to STX17 (UniProt P56962), the log2 fold change is -0.27. For the target SMARCAD1 isoform 2 (UniProt Q9H4L7), the log2 fold change was -0.112. Regarding TIMM10 (UniProt P62072), the log2 fold change was 0.051. In the case of SPCS2 (UniProt Q15005), the log2 fold change is 0.001. For SMAP2 (UniProt Q8WU79), the log2 fold change is 0.097. Still for that read-out and setting: the figure for TK1 (UniProt P04183) is 0.011. Consider TIMM44 (UniProt O43615), for which the log2 fold change was -0.207. As to TIMM29 (UniProt Q9BSF4), the log2 fold change is 0.08.

On to SRI (UniProt P30626), for which the log2 fold change was 0.082. SORT1 (UniProt Q99523): the log2 fold change was -0.742 (active). Regarding SLC7A6 (UniProt Q92536), the log2 fold change is 0.065. For the target SYF2 (UniProt O95926), the log2 fold change is 0.206. Turning to STK25 (UniProt O00506), the log2 fold change was -0.2. As to SYMPK (UniProt Q92797), the log2 fold change was -0.189.

Consider SP1 (UniProt P08047), for which the log2 fold change was -0.038. Regarding SSB (UniProt P05455), the log2 fold change was 0.022. On to STARD3NL (UniProt O95772), for which the log2 fold change was -0.448 (active).

Consider SPG21 (UniProt Q9NZD8), for which the log2 fold change is -0.24.

On to SRP68 (UniProt Q9UHB9), for which the log2 fold change is -0.134.

Regarding TJP2 isoform 7 (UniProt Q9UDY2), the log2 fold change is -0.026. Regarding SPPL2B (UniProt Q8TCT7), the log2 fold change was -0.011. Consider SRSF7 (UniProt Q16629), for which the log2 fold change was 0.008. Turning to SNW1 (UniProt Q13573), the log2 fold change was 0.068. Same read-out and setting: to TBC1D23 (UniProt Q9NUY8) belongs -0.019.

Turning to SLC30A7 (UniProt Q8NEW0), the log2 fold change was 0.014.
